# Measured values reported in PubChem BioAssay (EPA / NIEHS).
# Some compounds were tested as several samples or in several runs, with calls that do not always agree. Active and inactive are the calls of the source. The calls were made as follows: active = hit-call score of the fitted dose curve at least 0.9, where 1 is the maximum; inactive = score below 0.9.
# Read-out: Collagen I, COL1A1 (gene 1277)
# Experiment: BSK_hDFCGF_CollagenI: BioMAP Diversity Plus: hDFCGF Assay for Collagen I Biomarker Activity (AID 2284250)
# Settings: primary human foreskin fibroblasts
# Method: BSK_hDFCGF is a cell-based, multiplexed-readout assay that uses foreskin fibroblast, a human skin primary cell, with measurements taken at 24 hours after chemical dosing in a 96-well plate.BSK_hDFCGF_CollagenI is an assay component measured in the BSK_hDFCGF assay. It measures Collagen I antibody related to regulation of gene protein expression using ELISA technology.Data from the assay component BSK_hDFCGF_CollagenI was analyzed at the endpoint, BSK_hDFCGF_CollagenI, in the positive analysis fitting direction relative to DMSO as the negative control and baseline of activity. Using a type of binding reporter, gain or loss-of-signal activity can be used to understand protein changes. To generalize the intended target to other relatable targets, this assay endpoint is annotated to the 'cell adhesion molecules' intended target family, where the subfamily is 'collagen'.
# The levels of cell surface (or secreted, indicated by the prefix "s") biomarker endpoints were measured by ELISA. Overt cytotoxicity to cells in confluent adherent cultures (all systems other than the BT system) was assessed by measuring total protein levels using sulforhodamine B (SRB) staining in parallel cultures at the time of biomarker measurements, indicated as SRB endpoints. For proliferation assays for adherent cell types, individual cell types are cultured at sub-confluence and relative cell numbers quantified by SRB staining at time points optimized for each system (48 h: 3C and CASM3C systems; 72 h: BT and HDF3CGF systems; 96 h: SAg system). SRB was performed by staining cells with 0.1% SRB after fixation with 10% TCA and reading wells at 560 nm.Viability and proliferation of PBMC (T cells) was quantified by Alamar Blue reduction for the SAg and BT systems. For PBMC viability (referred to as PBMC Cytotoxicity within the assay endpoint names), cells were plated (75,000/well in a 96-well plate) and then chemical samples added for 1 h before addition of activators, SEB and TSST-1 (20 ng/mL final concentration each). Cells were incubated for 90 h. Then, Alamar Blue (20 uL/well) (Invitrogen, Cat DAL1100) was added for 6 h, and the plates were read with a fluorescence microplate reader at 546/580 nm (excitation/emission). For PBMC proliferation, cells were plated and activated as above but incubated for only 16 h prior to addition of Alamar Blue. Plates were read after 6 h.
Compound,outcome,AC50
COc1cc(CNC(=O)CCCC/C=C/C(C)C)ccc1O,inactive,–
O=[N+]([O-])c1cc(S(=O)(=O)Nc2ccccc2)ccc1Nc1ccccc1,inactive,3.86 µM (active)
CN(C)Cc1cc(C(C)(C)C)c(O)c(C(C)(C)C)c1,inactive,–
OC(C(F)(F)F)(C(F)(F)F)C(O)(C(F)(F)F)C(F)(F)F,inactive,30 µM (active)
CCC[Si](OC(C)=O)(OC(C)=O)OC(C)=O,inactive,–
Cc1c(C(N)=O)cc([N+](=O)[O-])cc1[N+](=O)[O-],inactive,–
CCCCC(CC)COC(=O)C=Cc1ccc(OC)cc1 (stereo unspecified),inactive,9.37 µM (active)
C1CN(CCOCCN2CCOCC2)CCO1,inactive,–
COc1ccccc1Oc1c(NS(=O)(=O)c2ccc(C(C)(C)C)cc2)nc(-c2ncccn2)nc1OCCO,inactive,–
CC(C)C1OCCN1CCOC(=O)NCCCCCCNC(=O)OCCN1CCOC1C(C)C (stereo unspecified),inactive,1.44 µM (active)
CC[N+](CC)(CC(=O)Nc1c(C)cccc1C)Cc1ccccc1 (tested in a mixture with another compound),inactive,–
COc1ccc(C(=O)c2ccccc2O)c(O)c1,inactive,–
